Inconclusive results are not listed. Where a call stands in place of a potency, no number is given. Calls of active or inactive are those of the source. Calls follow the shape of the dose curve; as a rule, active = well fitted inhibition curve with a large enough effect; inconclusive = small, poorly fitted or top-dose-only effect; inactive = no such curve, though single readings can be large or run the other way.
Assays:
[1] = tested on: Zika virus NS2B-NS3 protease (unlinked complex); test: Primary screen GU Rhodamine qHTS for Zika virus inhibitors: Unlinked NS2B-NS3 protease assay (AID 1347159); also: nearly all actives have a fitted effect of over 60% in size; also: potency is read from the fitted curve at half-maximal effect
Method in brief: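 Buffer 10 mM Tris-HCl pH 8.0, 0.01% Tween 20. Unlinked protease 25 nM; compound preincubation 15 min, RT, protected from light. Substrate Rhod110, 1.5 microM; ~15% conversion in 15 min.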

[2] = tested on: Zika virus NS2B-NS3 protease (linked construct); test: Primary screen NINDS Rhodamine qHTS for Zika virus inhibitors (AID 1347160); also: nearly all actives have a fitted effect of over 55% in size
Method in brief: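 Aprotinin served as in-plate control. Conditions: 25 nM linked NS2B-NS3, pH 8.0 Tris buffer, titrated compounds, 15 min preincubation and 15 min reaction with 1.5 microM Rhod110 substrate at room temperature.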

Compound | Potency [1] | Potency [2]
CC(C)(O)CNc1nc(Nc2ccnc(C(F)(F)F)c2)nc(-c2cccc(C(F)(F)F)n2)n1 | inactive | inactive
CC1(C(=O)O)CCCC2(C)C1CCC13CC(CCC21)C1(CO)OC31 (stereo unspecified) | inactive | inactive
COc1ccc2c(c1O)OC[C@H]1c3ccc(O)cc3O[C@@H]21 | inactive | inactive
COc1cc2c(cc1OC)CN(C(=O)[C@@H](NCc1ccncc1)C(C)(C)C)CC2 | inactive | inactive
Cn1c(=O)cc(N2CCCC(N)C2)n(Cc2ccccc2C#N)c1=O (stereo unspecified) | inactive | inactive
CC/C=C\C[C@H]1C(=O)C=C[C@@H]1CCCCCCCC(=O)O | 35.5 µM (active) | inactive
CC(=O)[C@@H]1CC[C@]2(C(=O)O)CC[C@]3(C)C(CCC4[C@@]5(C)CC[C@H](O)C(C)(C)C5CC[C@]43C)C12 (stereo partly specified) | inactive | inactive
CCc1nc(C(N)=O)c(Nc2ccc(N3CCC(N4CCN(C)CC4)CC3)c(OC)c2)nc1NC1CCOCC1 | inactive | inactive
CC(C)(O)c1ccc2c(c1)C(O)CC1C(C)(C(=O)O)CCCC21C (stereo unspecified) | inactive | inactive
C=C1CC[C@@H]2[C@](C)(CC[C@H](O)[C@@]2(C)CCC=C(C)C)[C@@H]1Cc1c[nH]c2ccccc12 | inactive | inactive
O=C(c1ccc(C#Cc2cccc(F)c2)cn1)N1CC2CC2C1 (stereo unspecified) | inactive | inactive
O=c1ccn([C@@H]2O[C@H](CO)[C@@H](O)[C@H]2O)c(=O)[nH]1 | inactive | inactive
C[C@@H]1CC[C@]2(C)C3(C)CC[C@@]2(OC3=O)[C@@]12C[C@H](c1ccoc1)OC2=O | inactive | inactive
O=c1ccn(C2OC(CO)C(O)C2O)c(=O)[nH]1 (stereo unspecified) | inactive | inactive
O=C(C1CC1)N1CC[C@@H](Cc2n[nH]c(=O)n2-c2ccc(-c3ccc4occc4c3)cc2)C1 | inactive | inactive
CC(=O)N1CCN(NC(=O)c2ccc(F)cc2)CC1 | inactive | inactive
Oc1ccc([C@H]2COc3cc(O)ccc3C2)cc1 | inactive | inactive
CC(C)(O)C1CCC2(C)C3C(O)C4C(C13)C42CO (stereo unspecified) | inactive | inactive
COc1cc(C)c(C(=O)O[C@H]2[C@@H](O)[C@H](n3ccc(=O)[nH]c3=O)O[C@@H]2CO)c(OC)c1 | inactive | inactive
CC(NCc1ccc(OCc2cccc(F)c2)cc1)C(N)=O (stereo unspecified) | inactive | inactive
C[C@@H]1C(=O)O[C@H]2CC34[C@H]5C[C@@H](C(C)(C)C)C36[C@@H](OC(=O)[C@@H]6O)O[C@@]4(C(=O)O5)[C@]21O (stereo partly specified) | inactive | inactive
CNC(=O)COC(=O)NCCC1CCN(c2cccc(C)n2)CC1 | inactive | inactive
CC1(C)O[C@]23C[C@H]1C[C@H](OC(=O)c1ccoc1)[C@]2(C)[C@@H](OC(=O)c1ccoc1)CCC3(C)O (stereo partly specified) | inactive | inactive
CC(=O)OC[C@@]12[C@H](O)C[C@]3(C)C(=CCC4[C@@]5(C)CC[C@H](O[C@@H]6O[C@H](C(=O)O)[C@@H](O[C@@H]7O[C@H](CO)[C@@H](O)[C@H](O)[C@H]7O)[C@H](O)[C@H]6O[C@@H]6O[C@H](CO)[C@@H](O)[C@H](O)[C@H]6O)[C@](C)(CO)C5CC[C@]43C)[C@@H]1CC(C)(C)[C@@H](OC(C)=O)[C@@H]2O (stereo partly specified) | inactive | inactive
C/C(=C/CO)CC[C@@H]1[C@@]2(C)CCC[C@](C)(C(=O)O)C2CC[C@@]1(C)O (stereo partly specified) | inactive | inactive
COC(=O)[C@@]1(C)CC[C@]2(C(=O)O[C@@H]3O[C@H](CO)[C@@H](O)[C@H](O)[C@H]3O)CC[C@]3(C)C(=CCC4[C@@]5(C)CC[C@H](O[C@@H]6O[C@H](C(=O)O)[C@@H](O)[C@H](O)[C@H]6O)C(C)(C)C5CC[C@]43C)[C@@H]2C1 (stereo partly specified) | inactive | inactive
NC(=O)c1ccc(OCC2NC(=O)C3CCCN3C2=O)cc1 (stereo unspecified) | inactive | inactive
C[C@H]1C[C@H]2[C@@H]3CCC4=CC(=O)C=C[C@]4(C)[C@@]3(F)[C@@H](O)C[C@]2(C)[C@@]1(O)C(=O)COP(=O)(O)O | inactive | inactive

— PubChem BioAssay (NCATS)
